Assay results as given in PubChem BioAssay (NCI).
This is part of a sample that, as a whole, favours compounds with a hit. Of some 83,000 tested, about 20% had one in any assay.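 Negative percent growth values reflect cell death: -40 means 40% of the cells present at the start died, and -100 means all died.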 Unmarked numbers belong to inactive results. Calls of active or inactive are those of the source. Rule for the calls: active = growth percent below 10; inactive = the rest.

Key:
Assay in all cases: NCI-60 one-dose screen, 48 h (100 = growth as untreated, 0 = no growth, -100 = all killed)
Settings in all cases: 10 µM
NCI-H23 lung = system: NCI-H23 lung
NCI-H226 lung = system: NCI-H226 lung
NCI-H322M lung = system: NCI-H322M lung
HOP-62 NSCLC = system: HOP-62 NSCLC
NCI-H460 lung = system: NCI-H460 lung
HOP-92 NSCLC = system: HOP-92 NSCLC
A549/ATCC NSCLC = system: A549/ATCC NSCLC
786-0 renal = system: 786-0 renal
COLO 205 colon = system: COLO 205 colon
NCI-H522 lung = system: NCI-H522 lung

SMILES	growth (NCI-H23 lung)	growth (NCI-H226 lung) [%]	growth (NCI-H322M lung)	growth (HOP-62 NSCLC) [%]	growth (NCI-H460 lung)	growth (HOP-92 NSCLC)	growth (A549/ATCC NSCLC) [%]	growth (786-0 renal)	growth (COLO 205 colon)	growth (NCI-H522 lung) [%]
CC(CN1CCCCC1)NC(=O)c1scnc1-c1ccccc1 (stereo unspecified)	101%	108	95.6%	100	111%	91.9%	96.8	102%	104%	–
Nc1ccc(N)c([N+](=O)[O-])c1	103%	94.1	101%	111	96%	109%	–	118%	112%	86.4
c1cc[n+](C2c3ccccc3C([n+]3ccccc3)c3ccccc32)cc1 (stereo unspecified)	65.2%	49.6	84.8%	37.8	98.8%	20.6%	78.5	50%	30.8%	–
O=S(=O)(O)c1ccc(O)c2ccccc12	93.4%	102	110%	107	115%	98.8%	118	101%	121%	–
CC(C(=O)O)(C1CCCCC1)C1(O)CCCCC1 (stereo unspecified)	103%	102	101%	96.4	105%	104%	–	98.9%	104%	–
Oc1ccccc1O	97.7%	102	91.2%	95.9	100%	90.5%	78.1	–	93.8%	–
CCN=c1cc2sc3cc(NCC)c(C)cc3nc-2cc1C	5.46% (active)	64.2	27.3%	29.4	1.61% (active)	16.3%	–	46.3%	-25.8% (active)	–
CC(=O)OC(OC(C)=O)C1CCCO1 (stereo unspecified)	97.4%	103	114%	99.2	109%	94.1%	–	–	105%	–
Cc1cc(C)c(CC(=O)O)c(C)c1	100%	99.8	100%	107	105%	90.5%	104	–	108%	–
C=CC[N+](C)(C)C	103%	93.6	108%	107	104%	86%	–	102%	120%	–
CC(C)C1CCCCC1O (stereo unspecified)	95.4%	112	124%	102	109%	101%	102	–	108%	–
CCc1nn(Cc2ccccc2)c2nc(C)c(CCc3ccccc3)c(Cl)c12	101%	90.7	79.5%	104	90.8%	9.07% (active)	–	85%	110%	–
CCCCCCCO	106%	94.7	92.6%	98.8	110%	88.7%	102	110%	118%	–
CC(O)COc1ccc(-c2ccccc2)cc1 (stereo unspecified)	108%	104	112%	102	99.2%	92.7%	107	–	110%	–
CC(=O)c1cc2c(cc1F)C(C)(C)CCC2(C)C	90.6%	96.9	96.8%	112	107%	88%	–	103%	102%	–
c1cc2cccc3c4cccc5cccc(c(c1)c23)c54	101%	98.8	119%	97.7	109%	89.6%	125	–	104%	–
N#CSc1cc(S(N)(=O)=O)ccc1N	104%	108	114%	104	114%	135%	102	–	113%	–
CC(C)(N)COS(=O)(=O)O	116%	104	115%	98.3	103%	87.6%	–	94.7%	105%	–

SMILES	growth (NCI-H23 lung)	growth (NCI-H226 lung) [%]	growth (NCI-H322M lung)	growth (HOP-62 NSCLC) [%]	growth (NCI-H460 lung)	growth (HOP-92 NSCLC)	growth (A549/ATCC NSCLC) [%]	growth (786-0 renal)	growth (COLO 205 colon)	growth (NCI-H522 lung) [%]
O=C(O)c1ccccc1NCc1ccco1	90.9%	92.6	102%	95.7	102%	108%	102	97.2%	126%	–
CCCCC1(CC)COC(CCC)OC1 (stereo unspecified)	111%	98	117%	95.9	115%	79.7%	103	–	114%	–
Cc1cc(C(C)(C)C)cc(C)c1Br	104%	111	121%	99.8	103%	75.5%	109	–	112%	–
C=CCNc1ccccc1	102%	103	106%	86.9	108%	88.5%	101	–	112%	–
OCCN1CCOCC1	115%	112	125%	104	104%	115%	104	–	119%	–
O=C1Cc2ccccc2C(=O)O1	107%	108	110%	108	108%	92%	110	–	123%	–
O=C(NCCNC(=O)c1ccc(Cl)cc1Cl)c1ccc(Cl)cc1Cl	114%	101	113%	87.6	105%	71.8%	104	107%	129%	–
N#CCCc1ccc(O)cc1	117%	102	102%	104	103%	108%	–	104%	114%	–
COC(=O)C(O)c1ccccc1 (stereo unspecified)	106%	107	125%	105	105%	95.6%	115	–	111%	–
Oc1ccc(Cc2ccccc2)c2cccnc12	7.91% (active)	75.7	-2.54% (active)	18.3	0.164% (active)	-0.901% (active)	16.2	-1.42% (active)	96.5%	–
Nc1ncnc2[nH]ncc12	17.7%	34.8	0.523% (active)	20.9	12.3%	-21.4% (active)	23	–	10.8%	–
S=c1sc2ccccc2n1CN1CCCCC1	95.9%	92.9	99.1%	89.7	102%	–	99.2	105%	103%	82.3
Cc1ccc(C(=O)c2ccccc2)c(C)c1	99.6%	104	105%	95	110%	111%	110	–	109%	–
COc1cc(CN)ccc1O	99.4%	99.8	89.7%	98.3	91.4%	–	98.6	100%	–	88
CCS(=O)(=O)c1cc(=O)[nH]c(=O)[nH]1	99.9%	107	87.4%	106	106%	162%	–	100%	113%	–
COc1ncnc2c1cnn2C	106%	106	116%	94.4	106%	99.9%	105	–	104%	–
CCCCNC1(C#N)CCN(Cc2ccccc2)CC1	86.8%	104	98.8%	87	110%	–	110	84.5%	–	84.9
O=[N+]([O-])c1ccc(N=Nc2ccccc2)cc1	90.4%	89.4	80%	96.4	120%	–	89	92%	–	81.1
